{"source": "PubChem BioAssay (NCATS)", "key": {"[1]": {"target": "Calcium and integrin-binding protein 1 (Homo sapiens) (UniProt Q99828)", "sequence (Q99828 whole entry, looked up)": "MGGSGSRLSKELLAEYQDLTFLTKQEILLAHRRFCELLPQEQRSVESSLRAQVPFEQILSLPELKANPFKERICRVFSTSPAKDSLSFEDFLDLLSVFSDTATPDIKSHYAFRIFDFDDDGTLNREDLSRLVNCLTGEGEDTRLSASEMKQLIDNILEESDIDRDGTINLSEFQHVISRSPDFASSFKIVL", "test": "Primary qHTS for Identification of Calcium Integrin Binding Protein 1 (CIB1) Competitor (AID 1508620); also: top concentration of the series differs between compounds", "how_it_was_run": "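CIB1-GST (1 uM final) and compound incubated 15 min at room temperature before adding FITC-alphaIIb peptide tracer (100 nM final). Competition for binding read by fluorescence polarization (ex 480, em 540) after another 15 min at room temperature.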"}, "[2]": {"test": "Validation qHTS assay for inhibitors of Activation Induced Cytidine Deaminase (AID): UDG Counterscreen signal (AID 1347427)", "how_it_was_run": "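Counterscreen read of UDG activity (2 U/mL, 4/3x) in the FRET deamination format with AID (1 uM, 4/3x), DJC20/DJC23 substrates (250 nM, 4x), 4 h at room temperature. NaOH stop, fluorescence at 560 ex/665 em.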"}, "[3]": {"target": "Single-stranded DNA cytosine deaminase (Homo sapiens) (UniProt Q9GZX7)", "sequence (Q9GZX7 whole entry, looked up)": "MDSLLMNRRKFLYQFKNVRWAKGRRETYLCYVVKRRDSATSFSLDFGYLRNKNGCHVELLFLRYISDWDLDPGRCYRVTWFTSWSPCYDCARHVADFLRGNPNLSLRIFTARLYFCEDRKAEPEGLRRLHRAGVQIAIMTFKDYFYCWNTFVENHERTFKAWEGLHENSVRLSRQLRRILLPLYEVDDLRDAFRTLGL", "test": "Validation qHTS assay for inhibitors of Activation Induced Cytidine Deaminase (AID): AID signal (AID 1347429)", "how_it_was_run": "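In this coupled qHTS, AID deaminates a FRET-labelled ssDNA substrate in the presence of UDG over 4 hr at room temperature. Compounds span up to 114 uM final.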"}, "[4]": {"test": "Primary qHTS for small molecule stabilizers of the endoplasmic reticulum resident proteome: Secreted ER Calcium Modulated Protein (SERCaMP) assay (AID 1508630)", "how_it_was_run": "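GLuc-SERCaMP-expressing SH-SY5Y cells, pretreated 16 h with compound, are challenged with thapsigargin to empty ER calcium stores; after 4 h, coelenterazine is added directly to the medium and luminescence is imaged.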"}, "Papain (Carica papaya)": {"target": "Papain (Carica papaya) (UniProt P00784)", "sequence (P00784 whole entry, looked up)": "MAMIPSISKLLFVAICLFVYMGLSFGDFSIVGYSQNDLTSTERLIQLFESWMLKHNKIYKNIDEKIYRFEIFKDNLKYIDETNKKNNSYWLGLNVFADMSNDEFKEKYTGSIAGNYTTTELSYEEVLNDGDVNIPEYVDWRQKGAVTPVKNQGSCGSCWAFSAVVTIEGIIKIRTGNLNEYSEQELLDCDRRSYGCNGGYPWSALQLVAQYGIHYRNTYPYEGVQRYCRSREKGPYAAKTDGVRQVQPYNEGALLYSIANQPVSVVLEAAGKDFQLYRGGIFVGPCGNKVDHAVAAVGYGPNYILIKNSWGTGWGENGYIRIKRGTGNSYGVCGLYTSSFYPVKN", "test": "Primary qHTS assay for inhibitors of the protease papain (AID 1645873);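 also: papain turnover of Z-FR-AMC read as the AMC fluorescence gain over 10 min; series mostly up to about 50 µM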"}, "[5]": {"target": "Calcium and integrin-binding protein 1 (Homo sapiens) (UniProt Q99828)", "test": "Confirmatory qHTS for Identification of Calcium Integrin Binding Protein 1 (CIB1) Competitor (AID 1508617); also: potency is read from the fitted curve at half-maximal effect; nearly all actives have a fitted effect of over 65% in size", "how_it_was_run": "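Confirmatory qHTS measures displacement of a FITC-alphaIIb peptide (100 nM) from CIB1-GST (1 uM) by fluorescence polarization. Calcium-containing HEPES buffer, pH 7.4; two 15 min room-temperature incubations.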"}, "[6]": {"target": "Cytochrome P450 2C9 (Homo sapiens) (UniProt P11712)", "sequence (P11712 whole entry, looked up)": "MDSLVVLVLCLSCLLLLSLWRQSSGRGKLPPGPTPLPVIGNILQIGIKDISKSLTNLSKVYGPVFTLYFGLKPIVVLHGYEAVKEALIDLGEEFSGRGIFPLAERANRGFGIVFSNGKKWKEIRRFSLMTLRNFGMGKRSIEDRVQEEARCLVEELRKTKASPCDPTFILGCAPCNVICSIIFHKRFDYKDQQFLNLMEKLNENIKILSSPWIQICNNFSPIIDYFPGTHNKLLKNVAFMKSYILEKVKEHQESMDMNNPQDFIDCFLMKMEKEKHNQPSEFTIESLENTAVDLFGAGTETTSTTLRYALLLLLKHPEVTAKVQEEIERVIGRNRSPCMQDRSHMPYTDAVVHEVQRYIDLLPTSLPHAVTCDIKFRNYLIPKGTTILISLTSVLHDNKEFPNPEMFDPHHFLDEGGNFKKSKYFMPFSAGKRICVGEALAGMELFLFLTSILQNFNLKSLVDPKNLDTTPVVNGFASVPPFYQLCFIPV", "test": "Cytochrome P450 family 2 subfamily C member 9 (CYP2C9) small molecule antagonists: luciferase biochemical (cell-free) qHTS assay (AID 1645842; active = well fitted curve in the direction sought with a large enough effect in the repeat runs; an effect the other way counts as inactive or inconclusive; also: potency is read from the fitted curve at half-maximal effect; nearly all actives have a fitted effect of over 55% in size)", "how_it_was_run": "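Luminescence, after 20 min with luciferin detection reagent, reflected CYP2C9 turnover during a 1 h NADPH-driven reaction at 37C. Enzyme-substrate mix contained 0.4% bovine serum albumin and was preincubated with compound 10 min at room temperature.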"}, "[7]": {"target": "N-terminal Xaa-Pro-Lys N-methyltransferase 1 (Homo sapiens) (UniProt Q9BV86)", "sequence (Q9BV86 whole entry, looked up)": "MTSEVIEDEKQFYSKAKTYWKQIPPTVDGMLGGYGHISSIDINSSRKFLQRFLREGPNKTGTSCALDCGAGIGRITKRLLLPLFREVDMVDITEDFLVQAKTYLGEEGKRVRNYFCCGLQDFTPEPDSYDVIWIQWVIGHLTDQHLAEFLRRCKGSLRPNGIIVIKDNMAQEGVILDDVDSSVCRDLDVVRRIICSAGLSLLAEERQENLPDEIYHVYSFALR", "test": "Confirmatory qHTS for Inhibitors of N-terminal methyltransferase 1 (NTMT1): MTaseGlo Assay (AID 1645874); also: series mostly up to about 100 µM; nearly all actives have a fitted effect of over 65% in size", "how_it_was_run": "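Preincubation of NTMT1 (125 nM) plus SAM (100 uM) with test compounds lasted 15 min; methylation of 1 uM SPKRIA then proceeded 30 min in the dark at room temperature. Luciferase signal reported SAH produced.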"}, "[8]": {"test": "Primary qHTS for inhibitors of nuclear receptor binding SET domain protein 2 (NSD2) in an isogenic RCH-ACV NSD2 p.E1099K mutant (9B) (AID 1645876); also: potency is read from the fitted curve at half-maximal effect; nearly all actives have a fitted effect of over 70% in size"}, "[9]": {"target": "Rap guanine nucleotide exchange factor 3 (Homo sapiens) (UniProt O95398)", "sequence (O95398 whole entry, looked up)": "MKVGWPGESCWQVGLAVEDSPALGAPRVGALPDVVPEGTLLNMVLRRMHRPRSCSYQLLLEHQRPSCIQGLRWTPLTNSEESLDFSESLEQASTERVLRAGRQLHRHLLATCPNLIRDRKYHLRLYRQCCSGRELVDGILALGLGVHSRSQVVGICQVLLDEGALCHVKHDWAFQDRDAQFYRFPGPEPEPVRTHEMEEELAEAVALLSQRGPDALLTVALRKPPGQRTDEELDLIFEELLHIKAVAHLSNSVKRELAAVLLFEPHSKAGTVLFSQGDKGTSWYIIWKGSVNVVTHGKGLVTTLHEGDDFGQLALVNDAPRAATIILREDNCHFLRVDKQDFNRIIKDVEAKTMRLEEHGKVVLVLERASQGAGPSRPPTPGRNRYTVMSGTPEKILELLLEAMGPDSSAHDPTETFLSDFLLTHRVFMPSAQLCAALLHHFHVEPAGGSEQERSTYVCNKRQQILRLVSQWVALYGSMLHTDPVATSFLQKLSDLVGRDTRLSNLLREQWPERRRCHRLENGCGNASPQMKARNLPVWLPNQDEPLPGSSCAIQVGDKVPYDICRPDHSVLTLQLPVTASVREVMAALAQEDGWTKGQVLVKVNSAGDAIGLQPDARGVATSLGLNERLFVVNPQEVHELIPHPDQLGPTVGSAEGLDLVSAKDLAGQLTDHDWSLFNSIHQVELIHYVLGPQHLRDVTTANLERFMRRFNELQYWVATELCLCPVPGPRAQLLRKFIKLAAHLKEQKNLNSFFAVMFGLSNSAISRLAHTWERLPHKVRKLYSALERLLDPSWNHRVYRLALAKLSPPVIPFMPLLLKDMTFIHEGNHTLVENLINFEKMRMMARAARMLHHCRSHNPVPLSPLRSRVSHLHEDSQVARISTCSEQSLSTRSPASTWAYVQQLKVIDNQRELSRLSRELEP", "test": "Confirmatory qHTS for agonist of cAMP-regulated guanine nucleotide exchange factor 3 (EPAC1) (AID 1645881);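 also: EPAC1 catalysed release of BODIPY-GDP from Rap1B seen as fluorescence loss; nearly all actives have a fitted effect of over 75% in size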"}, "[10]": {"target": "Rap guanine nucleotide exchange factor 4 (Homo sapiens) (UniProt Q8WZA2)", "sequence (Q8WZA2 whole entry, looked up)": "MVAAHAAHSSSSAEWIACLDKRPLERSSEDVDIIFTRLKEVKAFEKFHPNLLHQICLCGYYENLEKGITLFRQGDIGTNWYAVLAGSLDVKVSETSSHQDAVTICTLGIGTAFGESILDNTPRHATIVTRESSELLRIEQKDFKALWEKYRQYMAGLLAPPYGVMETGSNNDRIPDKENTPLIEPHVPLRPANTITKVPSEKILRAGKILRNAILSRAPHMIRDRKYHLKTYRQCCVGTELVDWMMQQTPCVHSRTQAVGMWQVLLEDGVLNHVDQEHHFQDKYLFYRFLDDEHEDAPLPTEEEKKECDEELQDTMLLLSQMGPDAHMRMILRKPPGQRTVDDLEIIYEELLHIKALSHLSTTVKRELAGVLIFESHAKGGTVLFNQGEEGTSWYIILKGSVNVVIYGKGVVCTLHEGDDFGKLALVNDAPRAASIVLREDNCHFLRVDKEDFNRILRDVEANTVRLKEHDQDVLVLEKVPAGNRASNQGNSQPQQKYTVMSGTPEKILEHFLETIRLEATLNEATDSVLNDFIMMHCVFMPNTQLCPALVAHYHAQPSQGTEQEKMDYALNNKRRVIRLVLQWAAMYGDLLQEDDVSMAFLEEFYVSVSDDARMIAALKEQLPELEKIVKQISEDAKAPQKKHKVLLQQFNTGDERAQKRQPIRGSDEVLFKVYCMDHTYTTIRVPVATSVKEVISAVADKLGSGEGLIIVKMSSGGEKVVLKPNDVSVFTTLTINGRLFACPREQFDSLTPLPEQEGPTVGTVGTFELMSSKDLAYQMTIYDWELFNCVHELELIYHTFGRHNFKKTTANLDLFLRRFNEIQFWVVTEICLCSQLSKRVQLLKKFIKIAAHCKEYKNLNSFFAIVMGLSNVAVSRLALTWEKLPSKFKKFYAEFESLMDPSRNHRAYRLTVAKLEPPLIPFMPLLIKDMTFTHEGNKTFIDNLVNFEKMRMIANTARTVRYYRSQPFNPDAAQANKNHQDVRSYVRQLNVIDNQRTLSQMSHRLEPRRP", "test": "Confirmatory qHTS for agonist of cAMP-regulated guanine nucleotide exchange factor 4 (EPAC2) (AID 1645884); also: nearly all actives have a fitted effect of over 65% in size"}, "[11]": {"target": "Rap guanine nucleotide exchange factor 3 (Homo sapiens) (UniProt O95398)", "test": "Counterscreen qHTS for antagonist of cAMP-regulated guanine nucleotide exchange factor 3 (EPAC1) (AID 1645888);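 also: fluorescence loss as bound BODIPY-GDP is released from Rap1B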", "how_it_was_run": "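Rap1B-BODIPY-GDP 250 nM + GDP 50 uM; cpds 7-pt, final 9.74 nM–152 uM (activator mode) or from 7.32 nM upwards (inhibitor mode); RT; FI 480/540 nm at 5 and 30 min, then ± cAMP, reread.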"}, "[12]": {"target": "Calcium and integrin-binding protein 1 (Homo sapiens) (UniProt Q99828)", "test": "Validation qHTS for Identification of Calcium Integrin Binding protein 1 (CIB1) Competitor (AID 1508618)", "how_it_was_run": "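Displacement of FITC-alphaIIb peptide (100 nM) from CIB1-GST (1 uM) is monitored by polarization in quantitative HTS format; buffer carries 5 mM CaCl2 and 125 mM NaCl at pH 7.4, incubations are at room temperature.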"}, "[13]": {"target": "Cytochrome P450 2D6 (Homo sapiens) (UniProt P10635)", "sequence (P10635 whole entry, looked up)": "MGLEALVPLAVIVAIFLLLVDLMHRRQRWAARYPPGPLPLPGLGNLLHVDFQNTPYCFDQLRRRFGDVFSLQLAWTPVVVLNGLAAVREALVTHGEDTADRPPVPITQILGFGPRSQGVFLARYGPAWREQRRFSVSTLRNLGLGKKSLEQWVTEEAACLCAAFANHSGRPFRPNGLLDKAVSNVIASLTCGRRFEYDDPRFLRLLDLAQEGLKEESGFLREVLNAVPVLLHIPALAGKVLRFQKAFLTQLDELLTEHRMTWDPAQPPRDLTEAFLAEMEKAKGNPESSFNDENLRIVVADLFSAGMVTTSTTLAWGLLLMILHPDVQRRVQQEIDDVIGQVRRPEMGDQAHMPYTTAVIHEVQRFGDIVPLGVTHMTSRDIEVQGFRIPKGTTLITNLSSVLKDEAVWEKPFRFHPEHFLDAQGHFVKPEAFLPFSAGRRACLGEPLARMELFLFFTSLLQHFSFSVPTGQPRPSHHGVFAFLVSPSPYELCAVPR", "test": "Cytochrome P450 family 2 subfamily D member 6 (CYP2D6) small molecule antagonists: luciferase biochemical (cell-free) qHTS assay (AID 1645840; active = well fitted curve in the direction sought with a large enough effect in the repeat runs; an effect the other way counts as inactive or inconclusive; also: potency is read from the fitted curve at half-maximal effect; nearly all actives have a fitted effect of over 55% in size)", "how_it_was_run": "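P450-Glo luminescent screen: recombinant CYP2D6 enzyme–proluciferin substrate mix preincubated with compound 10 min at room temperature, then NADPH regeneration added for 1 h at room temperature. Detection reagent added for 20 min; luciferin light read as relative luminescence units.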"}, "[14]": {"test": "Primary qHTS for inhibitors of nuclear receptor binding SET domain protein 2 (NSD2) in an RCH-ACV wild type WT cells (2C) (AID 1645877); also: potency is read from the fitted curve at half-maximal effect; nearly all actives have a fitted effect of over 70% in size"}}, "note": "“And” between values parts separate entries of the source, which are not always exact repeats. Identical values can stand only once. Inconclusive results are not listed. Where a call stands in place of a potency, no number is given. The source made the active and inactive calls. Unless noted, calls follow the shape of the dose curve; as a rule, active = well fitted curve in the direction sought with a large enough effect; inconclusive = small, poorly fitted or top-dose-only effect, or another doubt; inactive = no such curve, though single readings can be large; an effect the other way counts as inactive or inconclusive.", "data": [{"smiles": "C[C@@H]1O[C@@H](O[C@H]2[C@H](O[C@H]3CC[C@@]4(C)C(CC[C@]5(C)C4C=C[C@]46OC[C@@]7(CCC(C)(C)C[C@H]74)[C@@H](O[C@@H]4O[C@@H](C)[C@H](O)[C@@H](O)[C@H]4O)C[C@]65C)[C@]3(C)CO)O[C@H](CO)[C@@H](O)[C@@H]2O[C@@H]2O[C@H](CO)[C@@H](O)[C@H](O)[C@H]2O)[C@H](O)[C@H](O)[C@H]1O", "note": "(some centres undefined)", "values": [{"measurement": "Potency", "setting": "[1]", "value": "inactive"}]}, {"smiles": "COC(=O)c1cc2c(C(F)(F)F)cc(-c3ccccc3)cc2n1O", "values": [{"measurement": "Potency", "setting": "[1]", "value": "inactive"}]}, {"smiles": "COc1ccc(CNCc2cccc3ccccc23)cc1", "values": [{"measurement": "Potency", "setting": "[1]", "value": "inactive"}]}, {"smiles": "NCCCC(=O)O", "values": [{"measurement": "outcome", "setting": "[2]", "value": "inactive"}, {"measurement": "outcome", "setting": "[3]", "value": "inactive"}, {"measurement": "outcome", "setting": "[4]", "value": "inactive"}, {"measurement": "outcome", "setting": "Papain (Carica papaya)", "value": "inactive"}]}, {"smiles": "N#Cc1ccc(Nc2nc(-c3ccc(O)cc3O)cs2)cc1C(F)(F)F", "values": [{"measurement": "Potency", "setting": "[5]", "value": "50.1 µM (active)"}, {"measurement": "Potency", "setting": "[6]", "value": "1.69 µM (active)"}, {"measurement": "Potency", "setting": "[7]", "value": "inactive"}, {"measurement": "Potency", "setting": "[8]", "value": "16.3 µM (active)"}, {"measurement": "outcome", "setting": "[9]", "value": "inactive"}, {"measurement": "outcome", "setting": "[10]", "value": "inactive"}, {"measurement": "outcome", "setting": "[11]", "value": "inactive"}]}, {"smiles": "O=C(c1ccc(F)cc1)N1CCCC(c2nc(-c3ccc(F)cc3)no2)C1", "note": "(centres undefined)", "values": [{"measurement": "Potency", "setting": "[1]", "value": "inactive"}]}, {"smiles": "C/C=C(\\C)C(=O)O[C@@H]1[C@@H](C)[C@]2(O)[C@@H]3C=C(C)C(=O)[C@H]3CC(CO)=C[C@H]2C2C(C)(C)[C@@]21OC(=O)C(C)CC", "note": "(some centres undefined)", "values": [{"measurement": "Potency", "setting": "[1]", "value": "inactive"}]}, {"smiles": "CN(C)C(CCOc1cccc2ccccc12)c1ccccc1", "note": "(centres undefined)", "values": [{"measurement": "Potency", "setting": "[1]", "value": "inactive"}]}, {"smiles": "CC(=O)C1(C)CCC2C3C=C(C)C4=CC(=O)CCC4(C)C3CCC21C", "note": "(centres undefined)", "values": [{"measurement": "Potency", "setting": "[1]", "value": "inactive"}]}, {"smiles": "C/C=C/CCC1Cc2cc(O)c(CCCC)c(O)c2C(=O)O1", "note": "(centres undefined)", "values": [{"measurement": "Potency", "setting": "[1]", "value": "inactive"}]}, {"smiles": "CN[C@H]1CC[C@@H](c2ccc(Cl)c(Cl)c2)c2ccccc21", "values": [{"measurement": "outcome", "setting": "[2]", "value": "inactive"}, {"measurement": "outcome", "setting": "[3]", "value": "inactive"}, {"measurement": "outcome", "setting": "[12]", "value": "inactive"}, {"measurement": "Potency", "setting": "[1]", "value": "inactive"}, {"measurement": "outcome", "setting": "[4]", "value": "inactive"}, {"measurement": "Potency", "setting": "[13]", "value": "2.19 µM (active)"}, {"measurement": "Potency", "setting": "[6]", "value": "15.5 µM (active)"}, {"measurement": "outcome", "setting": "Papain (Carica papaya)", "value": "inactive"}, {"measurement": "Potency", "setting": "[8]", "value": "6.68 µM (active) and 9.34 µM (active)"}, {"measurement": "Potency", "setting": "[14]", "value": "2.66 µM (active) and 9.34 µM (active)"}]}]}
